Assay results: PubChem BioAssay (NCATS)
Results filed as inconclusive are left out. Calls of active or inactive are those of the source. Calls follow the shape of the dose curve; as a rule, active = well fitted curve in the direction sought with a large enough effect; inconclusive = small, poorly fitted or top-dose-only effect, or another doubt; inactive = no such curve, though single readings can be large; an effect the other way counts as inactive or inconclusive. Where a SMILES comes first, the peptide text is derived from it.

Tests used:
[1] = biological target: Glutathione peroxidase 1 (Homo sapiens) (UniProt P07203); experiment: Primary qHTS Assay for Inhibitors of Recombinant Selenoprotein Glutathione Peroxidase 1 (GPX1) (AID 1845191); also: nearly all actives have a fitted effect of over 65% in size; as to activity, negative = inhibition: % is scaled to controls: 0 for no effect and ±100 for the full control effect
Method in brief: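 GR-coupled assay: compounds preincubated 30 min at room temperature with GPX1, then reaction started with CHP; final 10 nM GPX1, 1 mM GSH, 0.5 mM CHP, 0.5 mM NADPH, 100 nM GR, 0.01% BSA, pH 7.5 Tris buffer. NADPH fluorescence (340/450 nm) read at 0 and 15 min.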

[2] = biological target: Phospholipid hydroperoxide glutathione peroxidase GPX4 (Homo sapiens) (UniProt P36969); experiment: Primary qHTS Assay for Inhibitors of Recombinant Selenoprotein Glutathione Peroxidase 4 (GPX4) (AID 1845192); also: nearly all actives have a fitted effect of over 65% in size; as to activity change, negative = inhibition: series mostly up to about 50 µM; % is scaled to controls: 0 for no effect and ±100 for the full control effect
Method in brief: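 GR-coupled assay: recombinant GPX4 preincubated 30 min with compound at room temperature; final 200 nM GPX4, 1 mM GSH, 0.5 mM cumene hydroperoxide, 0.5 mM NADPH, 100 nM GR, 0.01% BSA, pH 7.5 Tris. NADPH fluorescence (340/450 nm) read at 0 and 15 min.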

[3] = biological target: Luciferin 4-monooxygenase (Photinus pyralis) (UniProt P08659); experiment: Primary firefly luciferase (FLuc) qHTS assay for identification of artifact compounds. (AID 1845220); also: nearly all actives have a fitted effect of over 60% in size;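 as to activity change, negative = inhibition: series mostly up to about 54 µM; plate controls were DMSO vehicle for no effect and no enzyme for full effect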
Method in brief: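 Enzymatic FLuc inhibition assay: compounds pre-exposed to luciferin/ATP (10 uM each) for 15 min, then purified P. pyralis enzyme at 10 nM added. Read-out: luminescence at 5 min.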

[4] = Primary fluorescence-based thiol-reactive (MSTI) qHTS assay for identification of artifact compounds. (AID 1845221); also: nearly all actives have a fitted effect of over 65% in size; also: potency is read from the fitted curve at half-maximal effect;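 as to activity change, negative = thiol reactive: series mostly up to about 54 µM; thiol-reactive compounds lower the probe fluorescence signal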
Method in brief: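 Thiol-reactive compounds detected by quenching of 4 uM MSTI fluorescence (525/598 nm) after 1 h room-temperature dark incubation in PBS pH 7.4, 2% DMSO. qHTS titration; percent inhibition Hill-fitted against Acetyl-MSTI/MSTI controls.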

[5] = tested on: Nanoluciferase (engineered Oplophorus gracilirostris luciferase); experiment: Primary Nanoluciferase (NLuc) qHTS assay for identification of artifact compounds. (AID 1845222);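 also: NLuc secreted into diluted conditioned medium of S16 cells; series mostly up to about 54 µM; 0% = DMSO and -100% = no enzyme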
Method in brief: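 S16 cell supernatant NLuc, 1:55; cpds qHTS; 15 min RT dark; Nano-Glo substrate 1:100, 5 min; luminescence; Hill fit of % inhibition.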

[6] = Primary redox qHTS assay for identification of artifact compounds. (AID 1845223);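 also: 0% = DMSO and 100% = reference compound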
Method in brief: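 Amplex Red (25 uM) and HRP (250 mU/mL) in HBSS, with compounds for 15 min, then 250 uM DTT for 30 min, room temperature, dark. Fluorescence 525/598 nm read; normalized to DMSO and 10 uM DA3003; Hill fit.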

Sequence of Phospholipid hydroperoxide glutathione peroxidase GPX4 (Homo sapiens) (P36969 whole entry, looked up): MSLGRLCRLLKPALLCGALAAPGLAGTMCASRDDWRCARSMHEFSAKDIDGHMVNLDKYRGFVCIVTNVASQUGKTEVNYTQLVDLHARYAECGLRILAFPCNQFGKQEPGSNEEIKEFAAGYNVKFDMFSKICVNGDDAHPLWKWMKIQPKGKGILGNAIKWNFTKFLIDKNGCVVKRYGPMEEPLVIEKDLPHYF
Sequence of Glutathione peroxidase 1 (Homo sapiens) (P07203 whole entry, looked up): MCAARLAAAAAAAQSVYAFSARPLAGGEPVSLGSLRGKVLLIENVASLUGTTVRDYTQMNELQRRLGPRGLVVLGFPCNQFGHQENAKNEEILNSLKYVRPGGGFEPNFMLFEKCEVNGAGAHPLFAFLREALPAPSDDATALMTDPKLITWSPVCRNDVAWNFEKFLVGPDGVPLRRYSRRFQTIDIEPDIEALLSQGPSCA

CC[C@H]1OC(=O)[C@H](C)[C@@H](O[C@H]2C[C@@](C)(OC)[C@@H](O)[C@H](C)O2)[C@H](C)[C@@H](O[C@@H]2O[C@H](C)C[C@H](N(C)C)[C@H]2O)[C@@](C)(O)C[C@@H](C)[C@@H]2N[C@@H](COCCOC)OC([C@H]2C)[C@]1(C)O
inactive: Potency [1] | Potency [2] | Potency [3] | Potency [4] | Potency [5] | Potency [6]

OC[C@H]1O[C@@H](Oc2ccc3c(c2)OC[C@H]2c4cc5c(cc4O[C@@H]32)OCO5)[C@H](O)[C@@H](O)[C@@H]1O
inactive: Potency [1] | Potency [2] | Potency [3] | Potency [4] | Potency [5] | Potency [6]

Cc1c(CN(C)C(=O)/C=C/c2cnc3c(c2)CCC(=O)N3)oc2ccccc12
inactive: Potency [1] | Potency [2] | Potency [3] | Potency [4] | Potency [5] | Potency [6]

C=C1CCC[C@]2(C)C[C@]3(O)OC(=O)C(C)=C3C[C@@H]12
inactive: Potency [1] | Potency [2] | Potency [3] | Potency [4] | Potency [5] | Potency [6]

C=CC1(C)CC(OC(=O)C(=C)C(O)COC(C)=O)C(C(=C)C(=O)OC)C(O)C1C(=C)CO (centres undefined)
inactive: Potency [1] | Potency [2] | Potency [3] | Potency [4] | Potency [5] | Potency [6]

O=C1NC(Cc2ccc(O)cc2)C(=O)N2CCCC12 (centres undefined)
inactive: Potency [1] | Potency [2] | Potency [3] | Potency [4] | Potency [5] | Potency [6]

C[C@@H]1O[C@@H](O[C@@H]2[C@@H](O)[C@@H](O)[C@H](O[C@@H]3[C@@H](O)[C@@H](O[C@]4(CO)O[C@H](CO)[C@@H](O)[C@@H]4OC(=O)/C=C/c4ccc(O)cc4)O[C@H](CO)[C@H]3OC(=O)/C=C/c3ccc(O)cc3)O[C@H]2C)[C@H](O)[C@H](O)[C@H]1O
inactive: Potency [1] | Potency [2] | outcome [3] inactive [at 11.6 µM] | activity change, negative = thiol reactive [4] 65.2% [at 11.5 µM] | activity, negative = inhibition [5] 1.58% [at 11.6 µM] | redox activity (% of DA3003) [6] -13.4% [at 11.5 µM]

CC1=C2CC3OC3(C)CCC3OC3(C)CC2OC1=O (centres undefined)
inactive: Potency [1] | Potency [2] | Potency [3] | Potency [4] | Potency [5] | Potency [6]

C=C(C)[C@@H]1CC[C@](C)(O)[C@@H](OC(=O)c2ccccc2)C1
inactive: Potency [1] | Potency [2] | Potency [3] | Potency [4] | Potency [5] | Potency [6]

C[C@@H](O)[C@H](N)C(=O)N1CCC[C@H]1C(=O)N1CCC[C@H]1C(=O)N[C@H](C(N)=O)[C@@H](C)O (H-TPPT-NH2)
inactive: outcome [1] inactive [at 9.52 µM] | activity change, negative = inhibition [2] 2.51% [at 9.73 µM] | activity change, negative = inhibition [3] 3.24% [at 11.6 µM] | activity change, negative = thiol reactive [4] -5.11% [at 11.5 µM] | activity, negative = inhibition [5] 4.97% [at 11.6 µM] | redox activity (% of DA3003) [6] 17.6% [at 11.5 µM]

C=C1[C@H]2[C@H](O[C@@H]3O[C@H](COC(=O)/C=C/c4cc(OC)c(O)c(OC)c4)[C@@H](O)[C@H](O)[C@H]3O)OC=C(C(=O)O)[C@H]2C[C@@H]1O
active: Potency [4] 7.07 µM
inactive: Potency [1] | Potency [2] | Potency [3] | Potency [5] | Potency [6]

CC1(C)NC2N(C1=O)c1ccccc1C2(O)CC(C(=O)O)n1cnc2ccccc2c1=O (centres undefined)
inactive: Potency [1] | Potency [2] | Potency [3] | Potency [4] | Potency [5] | Potency [6]

C[C@]12CCC(=O)C=C1[C@@H](O)C[C@@H]1[C@@H]2[C@@H](O)C[C@@]2(C)[C@H]1CC[C@]2(O)C(=O)CO
inactive: Potency [1] | Potency [2] | Potency [3] | Potency [4] | Potency [5] | Potency [6]

N#CCc1ccc(O)cc1O[C@@H]1O[C@H](CO)[C@@H](O)[C@H](O)[C@H]1O
active: Potency [4] 13.1 µM
inactive: Potency [1] | Potency [2] | Potency [3] | Potency [5] | Potency [6]

CC12CCC3c4ccc(O)cc4CCC3C1CCC2OC1OC(C(=O)O)C(O)C(O)C1O (centres undefined)
inactive: Potency [1] | Potency [2] | Potency [3] | Potency [4] | Potency [5] | Potency [6]

CC(=O)O[C@@]1(C)C[C@@H](O)[C@]2(O)C=CO[C@@H](O[C@@H]3O[C@H](CO)[C@@H](O)[C@H](O)[C@H]3O)[C@@H]21
inactive: Potency [1] | Potency [2] | Potency [3] | Potency [4] | Potency [5] | Potency [6]

C=CC(C)(O)CC/C=C(/C)C(=O)OC1C(OC2OCC(OC3OC(CO)C(O)C(O)C3O)C(OC3OCC(O)C(OC4OC(C)C(O)C(O)C4O)C3O)C2O)COC(OC(=O)C23CCC(C)(C)CC2C2=CCC4C5(C)CCC(OC6OC(CO)C(OC7OC(CO)C(O)C(OC8OCC(O)C(O)C8O)C7O)C(O)C6O)C(C)(C)C5CCC4(C)C2(C)CC3O)C1O (centres undefined)
inactive: activity, negative = inhibition [1] -7.71% [at 9.52 µM] | outcome [2] inactive [at 9.73 µM] | activity change, negative = inhibition [3] 3.07% [at 6.45 µM] | activity change, negative = thiol reactive [4] 146% [at 6.41 µM] | activity, negative = inhibition [5] 2.49% [at 6.45 µM] | redox activity (% of DA3003) [6] 3.8% [at 6.41 µM]

C=CC(C)(O)CC/C=C(\C)C(=O)OC1CC2(C(=O)O)CCC3(C)C(=CCC4C5(C)CCC(OC6OC(COC7OCC(O)C(O)C7O)C(O)C(OC7OCC(O)C(O)C7O)C6OC6OC(CO)C(O)C(O)C6OC6OCC(O)C(O)C6O)C(C)(C)C5CCC43C)C2CC1(C)C (centres undefined)
inactive: outcome [1] inactive [at 9.52 µM] | activity change, negative = inhibition [2] -6.88% [at 9.73 µM] | outcome [3] inactive [at 11.6 µM] | activity change, negative = thiol reactive [4] 122% [at 11.5 µM] | activity, negative = inhibition [5] 2.64% [at 11.6 µM] | redox activity (% of DA3003) [6] 11.8% [at 11.5 µM]

CC1=CC2(O)/C=C/C(C)(O)CC(O)/C=C/C(=O)OC23C(=O)NC(CC(C)C)C3C1C (centres undefined)
inactive: Potency [1] | Potency [2] | Potency [3] | Potency [4] | Potency [5] | Potency [6]
